Compounds with a hit are over-represented: about 1.6% of the library has one in this group of screens.
KCNQ2 enhance = potentiators of rat KCNQ2 potassium channel; O88943; CHO-K1 KCNQ2, FluxOR thallium flux fluorescence; active compounds read high; B-score at 10 µM; actives 0.54% (n = 310,000);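 active = fluorescence ratio B-score at least 3 SD of library B-scores, with initial fluorescence B-score within 3 of them, cut at about 5.3 in these data; same plate scores as AID 2156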;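 also: B-score of peak minus minimum over baseline fluorescence ratio after K+ and Tl+ stimulus; positive B-score means potentiation of KCNQ2 with more thallium influx and brighter signal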
Target sequence (O88943 whole entry, looked up): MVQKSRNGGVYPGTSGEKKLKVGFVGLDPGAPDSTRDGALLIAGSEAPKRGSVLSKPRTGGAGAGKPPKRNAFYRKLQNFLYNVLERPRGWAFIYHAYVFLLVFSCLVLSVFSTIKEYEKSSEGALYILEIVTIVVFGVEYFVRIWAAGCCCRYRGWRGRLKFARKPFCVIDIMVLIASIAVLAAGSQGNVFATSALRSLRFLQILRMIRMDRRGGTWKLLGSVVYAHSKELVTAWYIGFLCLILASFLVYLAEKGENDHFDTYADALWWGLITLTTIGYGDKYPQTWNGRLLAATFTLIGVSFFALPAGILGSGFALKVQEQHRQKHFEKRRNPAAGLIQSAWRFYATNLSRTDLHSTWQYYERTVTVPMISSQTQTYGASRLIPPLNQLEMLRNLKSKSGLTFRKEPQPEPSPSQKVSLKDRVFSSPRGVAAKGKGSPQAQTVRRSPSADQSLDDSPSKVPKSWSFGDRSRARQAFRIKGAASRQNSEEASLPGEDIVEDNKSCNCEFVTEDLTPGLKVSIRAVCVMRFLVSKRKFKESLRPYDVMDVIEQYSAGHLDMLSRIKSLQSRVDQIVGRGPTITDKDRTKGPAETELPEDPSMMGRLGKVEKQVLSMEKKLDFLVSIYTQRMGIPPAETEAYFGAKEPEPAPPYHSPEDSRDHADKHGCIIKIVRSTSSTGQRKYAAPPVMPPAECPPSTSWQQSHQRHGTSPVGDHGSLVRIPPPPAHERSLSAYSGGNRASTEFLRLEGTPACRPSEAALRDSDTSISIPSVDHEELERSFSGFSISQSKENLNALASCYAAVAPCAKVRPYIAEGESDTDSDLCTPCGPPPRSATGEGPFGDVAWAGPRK
KCNQ2 inh = KCNQ2 (rat) channel inhibition. O88943. CHO-K1 KCNQ2, FluxOR thallium flux, 20 min; active compounds read low. B-score at 10 µM. actives 1.1% (n = 310,000). AID 2156;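 active = fluorescence ratio B-score at most minus 3 library SDs, with starting brightness B-score within 2 library SDs, cut at about -5.5 in these data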
Kir21 confirm = confirmation of mouse Kir2.1 potassium channel inhibitors; Tl flux remaining, % of negative control (active compounds read low), % at 10 µM; actives 41% (n = 2,300); shares compounds with KCNQ2 enhance; Kir2.1-expressing cells, FluxOR thallium flux fluorescence; active compounds read low;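 active = Primary-screen hit whose thallium flux fell at least 3 control SD below untreated wells in both duplicates, with normal baseline fluorescence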;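 also: 0% = blank wells without stimulus and 100% = stimulated no-compound controls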
HEK293 Tl flux = alters thallium flux in parental HEK293 cells, Kir2.1 counter-screen; shares compounds with KCNQ2 enhance; FluxOR thallium flux fluorescence; 0% = unstimulated blank wells; FluxOR signal as % of negative control (100 = no effect), % at 10 µM; actives 19% (n = 2,300);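 active = dye signal at least 3 control SD above or below untreated wells in both duplicates, raw fluorescence within 3, either direction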;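 also: percent is based on the flux ratio of peak minus minimum fluorescence over baseline F0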
CHO-K1 Tl ctr = parental CHO-K1 activity in KCNQ2 potentiator counter-screen. shares compounds with KCNQ2 enhance. parental CHO-K1 cells, FluxOR thallium flux fluorescence; zero = vehicle mean+3SD, 100% = vehicle-minus-blank window. activity increase over 3SD of controls, % at 10 µM. actives 43% (n = 1,200). AID 2282;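 active = signal rise of at least 3 SD above the untreated control mean, in both duplicate wells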;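 also: counter screen of KCNQ2 potentiator hits so any rise reflects channel-independent effects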
KCNQ1 sel pot = selectivity of KCNQ2 potentiators: effect on human KCNQ1 | shares compounds with KCNQ2 enhance | CHO KCNQ1 stable, FluxOR thallium flux fluorescence; beyond 3SD, as % of vehicle-control signal | activation over 3SD threshold, % at 10 µM | actives 28% (n = 1,200) | AID 2283;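 active = fluorescence ratio rise of at least 3 SD of vehicle wells above their mean, in both replicate wells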;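 also: 0% = vehicle mean plus 3 SD and 100% = vehicle minus unstimulated blank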
KCNQ2 pot conf = confirmation of rat KCNQ2 potassium channel potentiators; shares compounds with KCNQ2 enhance; CHO-KCNQ2 cells, FluxOR thallium flux fluorescence; potentiation, less the hit threshold, % at 10 µM; actives 68% (n = 1,200);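 active = fluorescence ratio rising 3 SD or more over the vehicle control mean in both replicates, plus primary screen hit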;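 also: peak minus minimum thallium fluorescence divided by baseline after K/Tl stimulus; 0% = vehicle mean plus 3 SD and 100% = vehicle minus unstimulated blank difference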
Kir21 spec = selectivity of KCNQ2 potentiators: effect on mouse Kir2.1; shares compounds with KCNQ2 enhance; HEK293 Kir2.1, FluxOR thallium flux fluorescence; activity over 3SD threshold, % at 10 µM; actives 2% (n = 1,200); AID 2345;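 active = fluorescence ratio rise of at least 3 SD above the vehicle-control mean, seen in both replicates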;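 also: 0% = vehicle mean plus 3 SD and 100% = vehicle minus no-stimulus blank window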
KCNQ2 W236L MoA = rat KCNQ2 W236L mutant potentiation by KCNQ2 potentiators; current increase over 3SD of negative controls (%), active compounds read high, % at 25 µM; AID 2558; CHO KCNQ2-W236L, automated patch clamp current; actives 10% (n = 940); shares compounds with KCNQ2 enhance;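 active = current increase at least 3 SD of the untreated controls above them in both duplicate recordings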
The depositor's hits bear a star; i = inactive; . = no result shown.

SMILES	KCNQ2 enhance	KCNQ2 inh	Kir21 confirm	HEK293 Tl flux	others
CC1CCN(CC(=O)Nc2ccc(N3CCCCCC3)cc2)CC1	5.9*	i	.	.	CHO-K1 Tl ctr=7.2*;KCNQ1 sel pot=-15;KCNQ2 pot conf=-11;Kir21 spec=-62
Nc1[nH]n2c(=O)cc(-c3ccccc3)nc2c1N=Nc1ccc(S(N)(=O)=O)cc1	1.4	i	.	.
CCN(CC(=O)NC1CCS(=O)(=O)C1)S(=O)(=O)c1c(C)c(C)cc(C)c1C (centres undefined)	0.21	i	.	.
CC[C@@H](NS(=O)(=O)c1ccc(C)cc1)C(=O)Oc1ccc2c3c(c(=O)oc2c1)CCC3	0.64	i	.	.
O=C(NC(=S)Nc1nc(-c2ccccc2)cs1)c1ccco1	5.4*	i	i	i	CHO-K1 Tl ctr=-3;KCNQ1 sel pot=81*;KCNQ2 pot conf=1.2*;Kir21 spec=-35;KCNQ2 W236L MoA=i
Clc1ccc2nc(-c3ccc(Cl)nc3)[nH]c2c1	6.9*	i	i	i	CHO-K1 Tl ctr=-7;KCNQ1 sel pot=57*;KCNQ2 pot conf=5.7*;Kir21 spec=-17;KCNQ2 W236L MoA=3.5%*
CSc1ccc(CCNS(=O)(=O)c2csc(C(N)=O)c2)cc1	.	i	.	.
CCOCCn1c(N2CCCC2)nc2c1c(=O)n(C)c(=O)n2C	.	i	.	.
COc1ccc(S(=O)(=O)Nc2ccccc2SC)cc1C	.	i	54%*	i
CCc1ccc2c(c1)C1(C(=O)N2)N2CCCC2C(C(=O)c2ccc3ccccc3c2)C12C(=O)Nc1ccccc12 (centres undefined)	0.8	i	.	.
CCc1ccc(NC(=O)CSc2nccn(-c3ccc4c(c3)OCCO4)c2=O)cc1	4.2	i	.	.
Cn1c(SC/C=C/c2ccccc2)nnc1-c1cccs1	.	i	.	.
CCOc1ccccc1C(=O)NCC(=O)NNC(=O)CN(C)S(=O)(=O)c1ccc(Cl)cc1	0.77	i	.	.
CCOc1ccc(C(=O)NC(=S)N(Cc2ccccc2)Cc2ccccc2)cc1	20*	i	i	176%*	CHO-K1 Tl ctr=-13;KCNQ1 sel pot=-10;KCNQ2 pot conf=0.5*;Kir21 spec=-35;KCNQ2 W236L MoA=i
O=C(Nc1ccccc1)C(Cl)C(=O)c1ccccc1 (centres undefined)	.	i	66%*	70%*
CCc1cc(CNC(=O)C2CCC(=O)N(Cc3cccc(F)c3)C2)on1 (centres undefined)	0.76	i	.	.
CC(=O)c1cc(F)ccc1OCC(=O)N1CCCc2ccccc21	.	i	54%*	i
Cc1c(NC(=O)COC(=O)c2ccc(Br)o2)c(=O)n(-c2ccccc2)n1C	.	i	i	i
Cc1ccc2nc(N3CCN(CCO)CC3)nc(-c3ccccc3)c2c1	.	i	48%*	i
c1ccc(Cc2ccc(OCCCNC3CCCC3)cc2)cc1	0.67	i	44%*	i
COC(=O)c1sc(NC(=S)NNC(=O)c2c(Br)c(C)nn2C)c(C(=O)OC)c1C	1.9	i	.	.
Cc1ccc2nc(NC(=S)NC(=O)c3ccco3)sc2c1	12*	i	i	228%*
CCOC(=O)c1ccc(N2CCN(c3ccc(F)cc3)CC2)c(NC(=O)Nc2cccc(OC)c2)c1	.	i	.	.
FC(F)(F)c1cnc(Oc2ccccc2-c2nnco2)c(Cl)c1	7.4*	i	i	i	CHO-K1 Tl ctr=-6;KCNQ1 sel pot=-1;KCNQ2 pot conf=53*;Kir21 spec=-33;KCNQ2 W236L MoA=i
COc1cc(OC)c(/C=N/NC(=O)c2ccc(Cn3nc([N+](=O)[O-])cc3C)cc2)c(OC)c1	.	i	.	.
SMILES	KCNQ2 enhance	KCNQ2 inh	Kir21 confirm	HEK293 Tl flux	others
CCCCCNC(=O)c1ccc2c(=O)n(CC3CCCO3)c(=S)[nH]c2c1 (centres undefined)	0.82	i	.	.
Cc1ccc(SCC(=O)Nc2ccccc2N2CCOCC2)cc1	.	i	48%*	i
COc1ccc(Oc2c(-c3ccc(O)cc3O)n[nH]c2C)cc1	.	i	61%*	i
Cc1c(-c2ccccc2)[n+](=O)c(-c2ccc(Cl)cc2)c(C)n1[O-]	.	i	.	.
O=C(Nc1ccc(F)cc1)c1nc2c(nnn2Cc2cccc3ccccc23)c(=O)[nH]1	0.75	i	.	.
CCC(NC(=S)NCc1ccc(F)cc1)c1ccccc1 (centres undefined)	1.3	i	58%*	62%*
O=C(NCc1ccc2c(c1)CCO2)Nc1ccccc1	4.6	i	.	.
Cc1ccc2c(c1)sc(-c1ccc(N(C)C)cc1)[n+]2C	.	i	.	.
O=C(CN1C(=O)NC2(CCCC2)C1=O)Nc1nc2c(F)cc(F)cc2s1	0.54	i	.	.
CC(=O)NS(=O)(=O)c1cccnc1Nc1ccc(Cl)cc1	1.3	i	.	.
Cc1ccc(O)c(C(=O)c2cnc3c(c2)CN(C)C(=O)N3)c1	0.53	i	.	.
CS(=O)(=O)Oc1ccc(Br)cc1/C=C1/N=C(c2ccco2)OC1=O	.	i	.	.
CC(C(=O)NCCS(=O)(=O)c1ccc(Br)cc1)S(=O)(=O)c1ccc(Cl)cc1 (centres undefined)	.	i	.	.
CC1CCC(C(C)C)C(OC(=O)COC(=O)c2ccc(=O)[nH]c2)C1 (centres undefined)	2.4	i	.	.
CCOC(=O)c1ccc(N2C(=O)C(C)=C(C)C2=O)cc1	.	i	.	.
COc1ccc(C)cc1NC(=O)CSc1ccc(-c2ccco2)nn1	1.4	i	.	.
COc1ccccc1C(=O)Nc1ccccc1SC(=O)c1ccccc1OC	.	i	.	.
COc1cccc(N(CC(=O)NC2CCCCC2)C(=O)CCC(=O)Nc2nccs2)c1	0.71	i	.	.
COC(=O)c1cc(NC(=O)COC(=O)C2CCC2)cc(C(=O)OC)c1	.	i	.	.
CC(=O)N1N=C(c2ccccc2)CC1c1ccc(F)cc1 (centres undefined)	.	i	.	.
O=C(NC(=S)Nc1nc(-c2ccc(Br)cc2)cs1)c1ccco1	5.1	i	.	.
Cc1cc(=O)[nH]c(SCC(=O)N2CCN(C(c3ccccc3)c3ccccc3)CC2)n1	10*	i	i	i	CHO-K1 Tl ctr=-2;KCNQ1 sel pot=9.2*;KCNQ2 pot conf=5.0*;Kir21 spec=-26;KCNQ2 W236L MoA=i
Cc1ccc(C(=O)c2cc([N+](=O)[O-])ccc2N2CCCCC2)cc1C	.	i	.	.
S=c1nc(-c2ccccc2)[nH]c2ccc(Br)cc12	29*	i	i	i	CHO-K1 Tl ctr=-74;KCNQ1 sel pot=21*;KCNQ2 pot conf=66*;Kir21 spec=-18;KCNQ2 W236L MoA=i
